Source: publication PMC4336329 (PLoS ONE, 2015)
Out of some 310,000 compounds screened, about 14,000 (4.5%) showed an effect of 50% or more. The effect is printed as a negative number. Many of the other results were omitted from the sample, so strong results are more common in it than they were.

The compounds below were run against human ether-à-go-go-related gene (hERG) potassium channel (human, UniProt Q12809) (assay: primary screen, population patch clamp on CHO cells stably expressing hERG; higher = less effect of the substance).
human ether-à-go-go-related gene (hERG) potassium channel, sequence (Q12809 whole entry, looked up): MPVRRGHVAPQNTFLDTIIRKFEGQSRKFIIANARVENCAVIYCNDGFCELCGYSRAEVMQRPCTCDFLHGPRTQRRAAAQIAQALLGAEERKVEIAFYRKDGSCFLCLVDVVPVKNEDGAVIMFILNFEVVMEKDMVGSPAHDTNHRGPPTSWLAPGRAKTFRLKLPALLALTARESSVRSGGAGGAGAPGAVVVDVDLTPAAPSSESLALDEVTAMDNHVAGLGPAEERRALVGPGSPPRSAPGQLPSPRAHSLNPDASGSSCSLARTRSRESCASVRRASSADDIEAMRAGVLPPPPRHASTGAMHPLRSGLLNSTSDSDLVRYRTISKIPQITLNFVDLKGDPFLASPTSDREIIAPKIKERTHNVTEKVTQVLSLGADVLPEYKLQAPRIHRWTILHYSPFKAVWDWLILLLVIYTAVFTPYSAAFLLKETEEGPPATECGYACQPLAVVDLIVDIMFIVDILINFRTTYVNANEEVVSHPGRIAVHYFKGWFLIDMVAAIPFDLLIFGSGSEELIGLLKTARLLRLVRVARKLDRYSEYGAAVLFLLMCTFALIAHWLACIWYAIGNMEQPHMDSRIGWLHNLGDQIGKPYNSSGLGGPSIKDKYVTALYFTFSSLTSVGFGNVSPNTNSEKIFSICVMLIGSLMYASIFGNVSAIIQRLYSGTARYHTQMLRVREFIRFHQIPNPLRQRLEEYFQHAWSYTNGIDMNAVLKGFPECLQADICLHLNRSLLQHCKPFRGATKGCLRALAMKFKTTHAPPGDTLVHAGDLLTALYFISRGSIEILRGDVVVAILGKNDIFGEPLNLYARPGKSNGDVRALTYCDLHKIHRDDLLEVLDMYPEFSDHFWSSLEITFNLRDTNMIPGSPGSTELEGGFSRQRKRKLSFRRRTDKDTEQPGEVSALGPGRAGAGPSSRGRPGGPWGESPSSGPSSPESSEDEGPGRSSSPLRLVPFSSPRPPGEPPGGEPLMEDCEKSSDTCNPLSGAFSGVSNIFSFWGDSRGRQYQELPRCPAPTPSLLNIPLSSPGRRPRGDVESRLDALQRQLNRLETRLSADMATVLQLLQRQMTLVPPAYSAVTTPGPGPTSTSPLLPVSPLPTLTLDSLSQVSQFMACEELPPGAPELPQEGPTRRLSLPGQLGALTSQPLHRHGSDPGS
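Also: peak tail current of the secondary pulse compared with the same well before compound.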

Compound | hERG current change (%, negative = inhibition) at 10uM
COc1ccc(-c2nn(-c3ccccc3)cc2CNCCN2CCOC2=O)c(F)c1 | -11.9%
NC(=S)Nc1ccc(C(F)(F)F)cc1Cl | 0.127%
CCN(C(=O)COc1cccnc1[N+](=O)[O-])C1CCS(=O)(=O)C1 (centres unmarked) | -0.18%
Clc1nc(CN2CCCCC2)nc2sc3c(c12)CCCC3 | -23.1%
COc1ccc(OC)c(-c2cc(C(=O)NCCN3CCOCC3)no2)c1 | -5%
Cc1cc[n+](CC(=O)c2ccccc2)c2ccccc12.[Br-] | -8.1%
Cc1ccc(C)c(Cn2nnc3c(=O)[nH]c(C4CCCN(C(=O)C5CCC5)C4)nc32)c1 (centres unmarked) | -32.4%
O=C(CN1CCN(Cc2ccc3c(c2)OCO3)CC1)Nc1ccc2c(c1)OCO2 | -72.5%
Cc1ccc(S(=O)(=O)N2CCN(C(=O)C3CCN(C(=O)c4ccc(F)cc4)CC3)CC2)c(C)c1 | -55.7%
CN(C)CCN(Cc1ccccc1)C(=O)[C@H](Cc1ccccc1)N1C(=O)c2ccccc2C1=O | -30.1%
COCCNC(=O)c1ccc(CS(=O)(=O)c2ccc(OC)cc2)o1 | -0.154%
COc1ccc(OC)c(S(=O)(=O)n2cnc3ccccc32)c1 | -5.26%
O=P(O)(O)O.c1ccc(CN(CC2=NCCN2)c2ccccc2)cc1 | -17.3%
CCCCCCOc1ccc(/C(C)=N/NC2=NCCN2)cc1[N+](=O)[O-] | -81.3%
NS(=O)(=O)c1ccc(CCNC(=O)c2cccc([N+](=O)[O-])c2)cc1 | 11.2%
COC(=O)c1cccc(Nc2cc(C)nc(-c3ccccc3O)n2)c1 | 10.2%
Cc1ccc2[nH]c3c(=O)n(CCCN4CCOCC4)cnc3c2c1 | -17.8%
CC(=O)c1ccc(NS(=O)(=O)Cc2ccccc2)cc1 | 3.41%
Cl.O=C(NCCN1CCN(c2ccccc2)CC1)c1ccccc1F | -11%
COC(=O)c1ccc(NC(=O)COC(=O)C2CCC2)cc1 | 4.03%
CC1CN(C(=O)CCC(=O)NCc2ccccc2)c2cc(Cl)ccc2O1 (centres unmarked) | -11.5%
COC(=O)c1c(NC(=O)Cc2ccccc2)sc2c1CCN(C(C)C)C2.Cl | -61.4%
CC1=C(C#N)C(NC(=O)C(C)(C)C)(C(F)(F)F)C(=O)N1 (centres unmarked) | 1.3%
Cc1cc2ccccc2c(=O)[nH]1 | 16.5%

Compound | hERG current change (%, negative = inhibition) at 10uM
CC(C)(C)N/N=C/c1cc(Cl)cc([N+](=O)[O-])c1O.Cl | -10.9%
Brc1ccc(OCCCOc2cccc3cccnc23)cc1 | 6.35%
CC1(C)Cc2ccccc2-c2nnc(SCc3ccc(C#N)cc3)n21 | -58.9%
CCn1nnnc1SCC(=O)Nc1cc(OC)cc(OC)c1 | 11.8%
Cc1ccc(C(C)(C)C)cc1S(=O)(=O)Nc1ncnc2sccc12 | 12.2%
CN(C)S(=O)(=O)c1ccc(C(=O)OCC(=O)NCc2ccco2)cc1 | 11.6%
CCOC(=O)N1CCN(C(=O)c2cc3cc(F)ccc3[nH]2)CC1 | -19.8%
CCOC(=O)C1CCN(C/C=C/c2ccccc2)CC1 | -28.2%
Cc1ccccc1N1CCN(C2CCCN(C(=O)CCC3(C)CC3)C2)CC1 (centres unmarked) | -48.6%
CCc1cc(C(=O)N2CCN(c3ccccc3OC)CC2)sc1C | -15%
COc1ccc(-c2[nH]ncc2CN(C)Cc2cccnc2)c(F)c1 | -1.66%
CN1C[C@H](CO)C=C2c3cccc4[nH]cc(c34)C[C@H]21 | 4.32%
CCCc1cc(=O)oc2cc(C)cc(OC(C)C(=O)NCCCn3ccnc3)c12 (centres unmarked) | -65.3%
COc1ccc(N2CCN(CCCNC(=O)c3ccc(CS(=O)(=O)c4ccc(Cl)cc4)o3)CC2)cc1 | -77.1%
O=C(CCCN1C(=O)c2ccccc2C1=O)NCc1ccco1 | 6.15%
O=C(O)c1ccn[nH]1 | -0.906%
CN(C(=O)COC(=O)CSc1ccc(C(N)=O)cc1[N+](=O)[O-])C1CCS(=O)(=O)C1 (centres unmarked) | -11.4%
CN1CCc2nc(NC(=O)COc3ccc4ccccc4c3)sc2C1 | -56.2%
O=C(c1ccc(Br)s1)N1CCN(C/C=C/c2ccccc2)CC1 | -40.6%
COc1ccc(C2c3c(ncn(CCCO)c3=N)Oc3ccc4ccccc4c32)cc1OC (centres unmarked) | -28.8%
CCOc1ccc(-c2cc(C)[n+](CCN(CC)CC)c(-c3ccc(OCC)cc3)c2)cc1.[O-][Cl+3]([O-])([O-])[O-] | -79.3%
COc1ccc(-c2[nH]ncc2CN2CCCC(C(=O)c3ccc(OC)cc3OC)C2)cc1 (centres unmarked) | -65%
Cc1ccoc1C(=O)NCCNc1ccc(Cl)cc1[N+](=O)[O-] | -30.5%
